CRFBP-R2 agonist: agonists of human CRF-binding protein/CRF-R2 receptor complex; HEK293 CRF-R2/CRF-BP, calcium dye fluorescence (FLIPR); percent of saturating CRF peptide response; activation, % at 13.2 µM; 350,000 tested, 0.46% active; AID 588473;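 active = activation of at least 50%, plus an integration ratio under a set limit after plate pattern correction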;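 also: plate controls were neutral control wells without compound for no effect and CRF at EC100 for full effect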
H9c2 protect: myocardial damage modulation in H9c2 cells; H9c2 cardiomyocytes, H2O2 injury protection, ATPLite, 2 h; protection from H2O2 cell death, % at 20 µM; 360,000 tested, 0.63% active;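 active = compounds giving at least 50% protection of heart cells from peroxide-induced death in the single-dose screen, raw or plate-pattern-corrected value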;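 also: 0% = DMSO wells with peroxide and 100% = DMSO wells without peroxide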
aDG glyco up: increases alpha dystroglycan glycosylation | Pro5-aDG cells, alpha-DG glycosylation AlphaScreen (IIH6); 0% Pro5, 100% B10-LARGE cell signal | activation, % at 10 µM | 360,000 tested, 0.22% active;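 active = activation of at least 8% versus controls, or a plate z-score of at least 8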;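 also: Pro5 are CHO cells carrying HIG-tagged alpha-DG that lacks glycosylation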
FAS TE block: FAS thioesterase (human) inhibition; P49327; recombinant FAS-TE, OMFH fluorogenic substrate, fluorescence endpoint; inhibition, % at 15 µM; 360,000 tested, 0.67% active;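 active = compounds whose normalised, plate-corrected inhibition of enzyme fluorescence in the single-dose primary screen is 50% or more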;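 also: 0% = DMSO with enzyme and 100% = substrate without enzyme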
PfG6PD inh: PfG6PD (Plasmodium falciparum) enzyme inhibition | PfGluPho enzyme, NADPH resazurin-diaphorase fluorescence | 350,000 tested, 0.78% active | AID 504690 | inhibition, % at 20 µM;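 active = inhibition reaching at least a set limit at 20 µM in the primary screen, cut at about 59% in these data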;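 also: 0% = DMSO wells with substrate and 100% = DMSO wells lacking glucose-6-phosphate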
CRFR2-BP antag: blocks CRF-induced signaling of the CRF-BP/CRF-R2 complex; HEK293 CRF-R2/CRF-BP, CRF-induced calcium fluorescence; inhibition, % at 11.8 µM; 350,000 tested, 0.59% active;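 active = inhibition of the ligand-induced calcium signal above about 50% at the single tested concentration, limit read from the data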
The depositor's hits bear a star; · = no result given; ! = not active in a repeat. Hits are enriched below; roughly 3.2% of the tested compounds scored in any of these assays.

SMILES | CRFBP-R2 agonist | H9c2 protect | aDG glyco up | FAS TE block | PfG6PD inh | CRFR2-BP antag
O=C(CSc1nnnn1Cc1ccccc1)NC1CCCCC1 | 2.9 | 1.0 | 0.0 | -7.2 | 24.4 | 13.9
CCN(C(=O)CCc1nnc2ccc(NCc3ccco3)nn12)c1ccccc1 | -1.1 | 1.2 | -0.1 | 19.9 | 1.7 | 5.8
Cc1ccc2c(nc3s/c(=C\c4ccc(-c5ccccc5C(=O)O)o4)c(=O)n32)c1C | 126.3* | -5.6 | -0.2 | -9.8 | 24.6 | -76.7
COc1ccc(Cc2c(-c3ccc(C#N)cc3)nc3c4ccccc4ccn23)c(C)c1 | · | · | 3.0 | 33.0 | · | ·
c1ccc2nc3c(nc2c1)c1ccccc1n3CCN1CCOCC1 | 2.8 | 22.1 | 0.2 | -1.2 | 33.2 | -13.0
CC1CCc2c(C(=O)Nc3ccccn3)csc2C1 (stereo unspecified) | -0.9 | -15.1 | 0.0 | 6.9 | 6.4 | 57.3*
O=C(Nc1ccc(C(F)(F)F)cc1)C1CCN(S(=O)(=O)c2ccc(N3CCCC3=O)cc2)CC1 | 0.0 | -11.4 | 2.2 | 7.0 | 30.1 | -1.8
CCCCC(=O)NNC(=O)N1c2ccccc2Sc2ccccc21 | 1.9 | 4.7 | -0.3 | -1.6 | 8.9 | -25.6
COCCOc1cc(NCc2ccccc2)c2ncn(C(C)C)c2c1 | 0.7 | -3.7 | 0.1 | -4.1 | 45.3 | -3.9
CCOC(=O)c1c2c3c(cccc3n(C)c1=O)C(=O)c1ccccc1-2 | -1.1 | 75.0* | -0.1 | 16.2 | 13.7 | -25.5
CC1(C)CC(=O)C2=C(C1)N(Cc1ccco1)C(=O)C2(O)C(F)(F)F (stereo unspecified) | -0.6 | 10.2 | 0.0 | -4.7 | -4.4 | 93.8*
CCCC(=O)Nc1cccc(NC(=O)c2cccc([N+](=O)[O-])c2C)c1 | -2.4 | 2.7 | 0.2 | -3.5 | -5.9 | -28.2
O=C(Cc1ccccc1)N/N=C/c1ccc([N+](=O)[O-])s1 | -2.2 | 5.7 | 2.7 | -3.6 | 11.5 | 0.2
CC(=O)Nc1c2c3c(cccc3n(C)c1=O)C(=O)c1ccccc1-2 | 3.5 | -0.1 | -0.2 | -101.8 | -23.9 | -1.0
O=C(CCc1nc2ccccc2c(=O)[nH]1)OCC(=O)N1CCc2ccccc21 | -1.0 | 56.9* | -0.3 | -3.1 | 11.6 | 4.3
CN(C)CCNc1ccc2ncn3c4ccc(O)cc4c(=O)c1c23 | 74.8* | 0.9 | 0.0 | -62.2 | 36.1 | -60.2
COc1ccc(NC(=O)c2c[nH]n3c(=O)cc(C4CCN(C(=O)OC(C)(C)C)CC4)nc23)cc1Cl | -2.2 | 8.3 | -0.3 | 29.9 | 17.5 | 36.7
Cc1ccc(NC(=S)NNc2ccc([N+](=O)[O-])cc2S(=O)(=O)Nc2ccccc2C(=O)O)cc1C | -3.7 | 2.9 | -0.2 | 61.8* | 40.2 | 10.2
Cc1ccc(Cn2c(CCNc3nc(-c4ccc(Cl)c([N+](=O)[O-])c4)cs3)nc3cc(C(=O)NCCCO)ccc32)cc1 | 2.1 | 69.7* | -0.1 | 19.3 | 20.3 | -10.5
Cc1ccc(NS(=O)(=O)c2cccc3nsnc23)cc1 | -0.6 | 1.3 | -0.1 | 0.5 | 29.6 | 75.2*
O=C(CSc1ncc(-c2ccc(F)cc2)n1Cc1ccco1)Nc1nccs1 | -0.9 | 5.9 | 1.1 | 9.2 | 3.2 | -20.2
CCCNC(=O)C1CC(=O)N(c2ccc(OCC)cc2)C1 (stereo unspecified) | -3.7 | 8.5 | -0.1 | -0.5 | -17.2 | 55.8*
CCC(CC)C(=O)N(CCc1ccc(OC)cc1)Cc1nc2ccccc2c(=O)[nH]1 | -0.5 | 56.0* | 0.3 | 6.6 | 11.8 | -5.7
Cc1nnc(NC(=O)c2ccc3ccccc3c2)s1 | -0.7 | 0.8 | 0.2 | -1.7 | 20.1 | -28.5
Cc1ccc(Sc2c(C)[nH]n(C(C)(C)C)c2=O)cc1 | 1.1 | -1.7 | 0.3 | -10.8 | -3.3 | -2.8
SMILES | CRFBP-R2 agonist | H9c2 protect | aDG glyco up | FAS TE block | PfG6PD inh | CRFR2-BP antag
O=C(OCC(=O)N1CCN(c2ccccc2)CC1)c1ccc2ccccc2n1 | -2.2 | -0.6 | -0.1 | -3.7 | -3.0 | 15.9
CC(=O)N1CCN(C(=O)c2ccc(NS(=O)(=O)c3ccc4[nH]c(=O)[nH]c4c3)cc2)CC1 | 0.5 | -3.2 | 0.0 | -6.1 | -5.0 | -7.9
CC(=O)Nc1ccc(NC(=O)COc2ccc(-c3ccc(C#N)cc3)cc2)cc1 | -0.2 | 15.9 | 0.2 | -5.6 | -2.2 | 6.2
S=C(NCCCn1ccnc1)NC1CCCCC1 | -0.3 | 6.5 | -0.1 | -3.2 | -12.5 | 16.7
CS(=O)(=O)N(Cc1ccc(C(=O)NCCSc2ccccn2)cc1)c1ccccc1 | 27.8 | 62.5* | 0.4 | -6.7 | 8.0 | 1.5
CCOc1cc(N2CCOCC2)c(OCC)cc1NC(=O)c1ccc(OCc2c(C)noc2C)c(OC)c1 | -4.3 | 63.3* | -0.3 | 3.2 | 31.6 | 5.1
O=C(NCC1CCCO1)C(c1ccc(F)cc1)N(C(=O)Cn1nnc(-c2ccc(F)cc2)n1)c1cccc(O)c1 (stereo unspecified) | 0.1 | 55.8* | -0.1 | -2.0 | -9.4 | 1.0
CC(C)c1cc(NC(=O)c2ccccc2)cc(C(C)C)c1O | -2.8 | 7.5 | 0.1 | 2.7 | 44.2 | 82.4*
COc1ccc(/C=N/Nc2nncc3ccccc23)cc1 | -1.8 | -10.6 | -0.4 | 1.8 | 5.4 | -26.4
CCOc1ccc2ccccc2c1C(=O)N[C@@H]1C(=O)N2[C@@H]1SC(C)(C)[C@@H]2C(=O)O | -1.2 | 77.9*! | 0.5 | 1.8 | -9.3 | -3.8
C/C(=N\O)C(C)(C)Nc1ccccc1F | -3.0 | 6.3 | -0.1 | -2.1 | 8.8 | 0.1
Cn1c(O)c(N=NC(=O)c2ccccc2O)c2ccccc21 | -1.5 | -14.2 | 0.1 | -4.5 | 34.1 | -10.4
CC(C)CC1C(=O)N(Cc2cn(Cc3ccco3)nn2)CCS(=O)(=O)N1Cc1ccc(-c2ccccc2)cc1 (stereo unspecified) | 0.1 | -18.1 | 0.1 | 15.2 | 29.4 | -21.9
CC(C)Cn1c(N)c(C(=O)COC(=O)CCc2nc3ccccc3c(=O)[nH]2)c(=O)n(C)c1=O | 1.7 | 54.1* | -0.1 | -7.1 | -5.1 | -4.8
CCOC(=O)c1ccc(NC(=O)c2nc[nH]c2C(=O)NCCCCCNC(=O)OC(C)(C)C)cc1 | 1.1 | 79.2* | -0.1 | 26.6 | 3.5 | -1.5
O=C(CCc1nc2ccccc2c(=O)[nH]1)NNC(=O)c1cccc(Cl)c1 | 4.5 | 69.7* | 0.5 | -5.0 | 12.8 | -14.3
COc1ccccc1NS(=O)(=O)c1cc(NC(=O)c2cc(F)c(F)c(F)c2F)ccc1N1CCOCC1 | 0.7 | 8.3 | 0.2 | 38.9 | 24.4 | -14.3
CC(CNC(=O)c1ccc(OC2CCN(Cc3ccccn3)CC2)cc1)c1ccccc1 (stereo unspecified) | · | -5.6 | 0.8 | 0.6 | · | ·
O=C(CSc1nc2ccccc2c(=O)[nH]1)Nc1cccc([N+](=O)[O-])c1 | -0.8 | 52.8* | 0.0 | 23.2 | -6.0 | 3.1
CC(C)n1nc(C(=O)Nc2nc3ccccc3[nH]2)c2ccccc2c1=O | -1.9 | 59.6* | -0.1 | -1.5 | 5.0 | -16.2
Cc1ccc(S(=O)(=O)N2CC(O)C[C@H]2C(=O)OCC(=O)N2CCN(c3ccc(F)cc3)CC2)cc1C (stereo partly specified) | -1.9 | -7.8 | 0.1 | -2.6 | 3.0 | 7.0
CN(C)c1ccc(/C=C(/C(=O)c2ccc(Cl)cc2Cl)n2cncn2)cc1 | 70.8* | -0.9 | 0.2 | -22.7 | 2.8 | -122.2
O=C1CCC(C(=O)Nc2ccccc2N2CCOCC2)=NN1 | -2.2 | 6.4 | 0.0 | -3.0 | -8.0 | 67.1*
COc1ccc(CCN2C(=O)CC(Cc3ccccc3)C2=O)cc1OC (stereo unspecified) | 5.6 | -2.0 | 0.1 | -1.7 | 4.9 | 79.5*

Screening data from PubChem BioAssay.
